Bioassay records as filed in PubChem.
WRN inhibitor – blocks human WRN helicase; Q14191; WRN helicase unwinding, fluorescent forked duplex, kinetic; Potency, µM (titrated, usually from 114 µM), usual class: inhibitors; 360,000 tested, 0.46% active; further: nearly all actives have a fitted effect of over 55% in size
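WRN at 20 nM final was preincubated with compound for 15 min at room temperature; reaction started with 100 nM forked duplex oligonucleotide carrying fluorophore and quencher plus 2 mM ATP (final). Unwinding followed kinetically by red fluorescence (ex 525/em 598 nm).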
POLH inh – DNA polymerase eta (human) inhibition; recombinant Pol eta, fluorescent DNA replication assay; Potency, µM (series often up to 114 µM), usual class: inhibitors; 390,000 tested, 1.2% active; AID 588591
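Fluorescent replication assay: 50 nM final substrate added after a 15 min room-temperature compound preincubation with 10 nM enzyme. Signal taken at 0 min and again at 10 min.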
PI5P4K alpha inh – blocks human PI5P4K alpha kinase activity. P48426. PI5P4Kalpha enzyme, ADP-Glo luminescence, 60 min; active compounds read low. max response, %. 330,000 tested, 1.2% active; active means max response of -50% or lower; inconclusive means between -30% and -50%; inactive means -30% or higher; further: value at the top dose of about 77 µM
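qHTS, 1536-well: enzyme/substrate mix, compound by pin tool, 5 microM ATP final; RT 60 min; ADP-Glo reagents 1 (45 min) then 2 (30 min); luminescence.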
POLB inh – DNA polymerase beta (human) inhibition; P06746; Pol beta primer extension/strand displacement, fluorescence kinetic; Potency, µM (titrated, usually from 114 µM), actives largely listed as inhibitors; 340,000 tested, 1.3% active; AID 485314
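Kinetic readout of DNA synthesis with strand displacement by Pol beta. Compound and 10 nM enzyme sit 15 min at room temperature; 50 nM substrate starts the reaction, read immediately and at 10 min.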
POLI inh – DNA polymerase iota (human) inhibition | Q9UNA4 | Pol iota fluorescent replication assay, 10 min | Potency, µM (top dose mostly 115 µM), most hits filed as inhibitors | 390,000 tested, 1% active | AID 588590
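Pol iota at 10 nM preincubated 15 min with compounds at room temperature; reaction started with fluorescent substrate, 50 nM final. Fluorescence read kinetically at 0 and 10 min; buffer-only wells as negative control.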
Pol kappa inh – inhibitors of human DNA polymerase kappa. purified Pol kappa, fluorescent DNA synthesis assay, 10 min. Potency, µM (top dose mostly 107 µM), actives largely listed as inhibitors. 400,000 tested, 0.53% active
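Enzyme at 10 nM met test compounds for 15 min at room temperature. Substrate addition (50 nM final) began the reaction, which was monitored by fluorescence at 0 and 10 min.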
Large screens that a line does not name were inactive. Compounds with a hit are over-represented: about 2.8% of the library has one in this group of screens. Unless noted, the call rests on the fitted dose curve; in most records, active means well fitted curve in the direction sought with a large enough effect; inconclusive means small, poorly fitted or top-dose-only effect, or another doubt; inactive means no such curve, though single readings can be large; an effect the other way counts as inactive or inconclusive.

COc1ccc(NC(=O)Cn2nnc(C(=O)NCc3ccccc3)c2N)c(OC)c1	POLB inh inconclusive, POLI inh inconclusive
COc1ccc(/C=C2\SC(=S)N(NS(=O)(=O)c3ccccc3)C2=O)c(OC)c1	POLH inh inconclusive, PI5P4K alpha inh -58
COc1ccc2oc(=Nc3ccc(C(=O)O)cc3)c(C(=O)NCc3ccco3)cc2c1	none
O=C(Cc1cc(=O)[nH][nH]1)N/N=C/C=C/c1ccccc1	WRN inhibitor inconclusive, POLH inh 14.1µM, PI5P4K alpha inh -60.5, POLI inh inconclusive
CC12CN3CC(C)(CN(C1)C3c1ccc3ccccc3c1O)C2=O (stereo not drawn)	POLI inh 79µM
CCC(C)NC(=O)c1ccc2nc(-c3ccco3)c(-c3ccco3)nc2c1 (stereo not drawn)	POLI inh 22.4µM, Pol kappa inh inconclusive (no result: WRN inhibitor, POLH inh, PI5P4K alpha inh, POLB inh)
CC1=C(C(=O)OC(C)C)C(c2ccco2)NC(=O)N1 (stereo not drawn)	POLH inh inconclusive, PI5P4K alpha inh inconclusive, POLB inh 50µM, POLI inh inconclusive
COc1ccc(NC(=O)/C=C/c2ccc(Br)o2)cn1	WRN inhibitor inconclusive, POLH inh 50.1µM, PI5P4K alpha inh inconclusive, POLB inh 11.2µM, POLI inh 15.8µM, Pol kappa inh 79.4µM
CCc1ccc(S(=O)(=O)/N=C2\C=C(Nc3ccc(O)cc3)C(=O)c3ccccc32)cc1	POLH inh inconclusive, PI5P4K alpha inh inconclusive, POLB inh inconclusive, POLI inh 12.6µM
Cc1ccc2nc(/C(C#N)=C/c3ccccc3C(=O)O)[nH]c2c1	none
CN1C(=O)c2ccccc2Sc2ccc(NC(=O)Nc3ccccc3F)cc21	none (no result: WRN inhibitor, PI5P4K alpha inh)
O=C(Nc1ccccc1Cc1ccccc1)c1ccccc1NS(=O)(=O)c1ccc(Cl)s1	POLH inh 79.4µM, POLB inh inconclusive
CC(C)(C)NC(=O)C(c1ccccc1)n1c(=O)c(-c2ccco2)nc2ccccc21 (stereo not drawn)	PI5P4K alpha inh -54 (no result: POLH inh, POLB inh, POLI inh, Pol kappa inh)
COc1ccc(Cl)cc1NC(=O)CCn1nc(C)cc1C	POLB inh 32µM, POLI inh inconclusive (no result: WRN inhibitor, PI5P4K alpha inh)
COc1ccccc1NC(=O)Nc1nc(CC(=O)Nc2cccc(F)c2)cs1	none (no result: POLB inh)
CC(NC(=O)CN1CCOCC1)c1ccccc1 (stereo not drawn)	none
Cn1c(CNC(=O)CSc2nc(-c3cccc(Cl)c3)nc3cc(=O)[nH]n23)nc2ccccc21	POLB inh inconclusive, POLI inh inconclusive (no result: WRN inhibitor, PI5P4K alpha inh)
CC(=O)Nc1ccc(S(=O)(=O)N2CCNC(=O)C2)cc1	none (no result: POLB inh)
Cc1nc2cc(NC(=O)NCCCO)ccc2o1	none
N#CC1=C(N)N2C(=C(C#N)C1c1cccc(Br)c1)Nc1ccccc12 (stereo not drawn)	none
COc1cc(C(c2c(C)[nH][nH]c2=O)c2c(C)[nH][nH]c2=O)cc(OC)c1OC	POLI inh 8.91µM
O=Cc1[nH]c2ccccc2c1N(C(=O)CCl)c1ccccc1	POLH inh 20µM, POLI inh inconclusive
O=C(Nc1nnc(S(=O)(=O)N2CCc3ccccc32)s1)c1ccccc1Cl	none (no result: WRN inhibitor, PI5P4K alpha inh)
Oc1ccc(/C=N/Nc2ccnc3cc(Cl)ccc23)c(O)c1	WRN inhibitor inconclusive, POLH inh inconclusive, POLB inh inconclusive, POLI inh inconclusive
O=c1c(O)c(-c2cc(O)c(O)c(O)c2)oc2cc(O)ccc12	Pol kappa inh 0.238µM (no result: WRN inhibitor, POLH inh, PI5P4K alpha inh, POLB inh, POLI inh)
CSCCC(C(=O)OC1CCOC1=O)N1C(=O)c2ccccc2C1=O (stereo not drawn)	WRN inhibitor inconclusive, POLH inh 35.5µM, POLI inh inconclusive, Pol kappa inh inconclusive
CCCCC(=O)Nc1nnc(S(=O)(=O)N(C)Cc2ccc(Cl)cc2)s1	none (no result: WRN inhibitor, PI5P4K alpha inh)
O=C(Nc1cccc(NC(=O)c2ccc(Br)o2)n1)c1ccc(Br)o1	WRN inhibitor inconclusive, POLH inh inconclusive, POLI inh 14.1µM (no result: PI5P4K alpha inh)
CCOC(=O)Cc1csc(SCn2nnc3ccccc3c2=O)n1	none
OCCC1CN(Cc2ccon2)CCN1Cc1ccccc1 (stereo not drawn)	none
CCOc1ccc(NC(=O)CN2C(C(=O)OC)=C(c3ccccc3)c3cc(Cl)ccc3S2(=O)=O)cc1	none (no result: WRN inhibitor, PI5P4K alpha inh)
O=c1[nH]c(NC2CCCCC2)c([N+](=O)[O-])c(=O)[nH]1	PI5P4K alpha inh -76.3
CCN(CC)CCOC(=O)c1ccc(NC(=O)Cn2ncc3c([nH]c4ccc(C)cc43)c2=O)cc1	none (no result: WRN inhibitor, PI5P4K alpha inh)
O=c1c(-c2ccco2)nc2ccccc2n1C(CCc1ccccc1)c1nc2ccccc2[nH]1 (stereo not drawn)	PI5P4K alpha inh -73 (no result: POLH inh, POLB inh, POLI inh, Pol kappa inh)
CC(NC(=O)COc1ccc(/C=N/NC(=O)C(=O)Nc2ccccc2Br)cc1)c1ccccc1 (stereo not drawn)	POLH inh inconclusive, POLB inh 32µM, POLI inh inconclusive
CC(C)(C)NC(=O)C(c1cc2ccccc2o1)n1c(=O)c(-c2ccco2)nc2ccccc21 (stereo not drawn)	PI5P4K alpha inh -58 (no result: POLH inh, POLB inh, POLI inh, Pol kappa inh)
O=C(COc1ccc2ccccc2c1)NNC(=O)Nc1ccc(F)cc1F	POLB inh inconclusive, POLI inh inconclusive
COc1cccc2c1C(=N)c1c(O)c3c(c(O)c1C2=O)CC(O)(C(C)=O)CC3OC1CC(N)C(O)C(C)O1 (stereo not drawn)	WRN inhibitor inconclusive, POLH inh inconclusive, POLI inh inconclusive, Pol kappa inh inconclusive (no result: POLB inh)
COc1ccc(S(=O)(=O)N2CCOCC2)cc1NC(=O)c1cc2c(s1)CCCC2	none
CCS(=O)(=O)N1Cc2ccccc2CC1C(=O)N1CCN(c2ccccc2)CC1 (stereo not drawn)	WRN inhibitor inconclusive, POLH inh 15.8µM, PI5P4K alpha inh inconclusive, POLB inh 35.5µM, POLI inh inconclusive, Pol kappa inh inconclusive
O=C(Nc1cnn(Cc2ccc(F)cc2)c1)C(c1ccccc1)c1ccccc1	POLI inh 79µM
COc1ccccc1-c1nnc2n(CCc3ccccc3)c(=O)c3ccccc3n12	none (no result: WRN inhibitor, PI5P4K alpha inh)
Nc1nc(SCC(=O)N2N=C3/C(=C\c4ccco4)CCCC3C2c2ccco2)n[nH]1 (stereo not drawn)	POLH inh inconclusive, PI5P4K alpha inh inconclusive, POLI inh 40µM (no result: POLB inh)
CC[N+](C)(C)c1ccc(/C=C/c2ccncc2)cc1	POLI inh 79µM (no result: WRN inhibitor, POLH inh, PI5P4K alpha inh, POLB inh)
CC12C(=O)N(c3nccs3)C(=O)C1C1C=CC2C1 (stereo not drawn)	POLH inh 28µM, POLB inh 32µM, POLI inh 89µM
Cc1sc2ncn(CC(=O)NCc3ccco3)c(=O)c2c1-c1ccc(F)cc1	POLH inh 79.4µM, PI5P4K alpha inh inconclusive, POLB inh inconclusive
O=C(Nc1ccc2oc(-c3ccccc3F)nc2c1)c1ncn[nH]1	POLB inh inconclusive
